{"source": "PubChem BioAssay AID588398", "about": "(Broad Institute, 2011)", "note": "Among all 1,200 compounds or so, about 110 (9.2%) were called active. Another 8% or so got no clear call; they are omitted. The list is a sample of the results. Potency and affinity values are given separately. Values without a mark were called inactive.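 How the source made its calls: active means pathway reporter half-maximal dose under half the control reporter's, or control reporter unaffected while pathway reporter is inhibited; inconclusive means either signal flat at 30 to 70% inhibition or poorly fitted; inactive means the rest.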", "data": [{"experiment": "TES1-eGFP NF-kB reporter inhibition versus Tet-On dsRED, dose response, selectivity assay for LMP1 NF-kB inhibitor project, imaging, HEK293T, dual-color eGFP/dsRED, cherry-picks (AID 588398);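 further: 0% = median of neutral control wells and -100% = median of MG132 positive control wells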", "conditions": "48 h; HEK293T Tet-On dsRED counter-screen channel, at 19.5 µM (top of the series); activity change, negative = inhibition: at the top concentration", "units": {"activity change, negative = inhibition": "%"}, "values": [{"smiles": "COc1ccc(C=C2OC(=O)C(C(C)=O)=C2O)cc1", "activity change, negative = inhibition": 8.52}, {"smiles": "COc1ccc(-c2[nH]ncc2/C=N\\NS(=O)(=O)c2ccc(Cl)cc2)cc1", "activity change, negative = inhibition": 3.98}, {"smiles": "Cc1ccc(CCNC(=O)Cc2ccc(NC3=NC4CS(=O)(=O)CC4S3)cc2)cc1", "note": "(centres undefined)", "activity change, negative = inhibition": -0.295}, {"smiles": "O=C(NN1C(=O)C2C3C=CC(C4CC34)C2C1=O)c1cccc(Cl)c1", "note": "(centres undefined)", "activity change, negative = inhibition": -7.95}, {"smiles": "CCc1ccccc1NC(=O)COC(=O)c1c(C)nsc1NC", "activity change, negative = inhibition": -8.52}, {"smiles": "Oc1c(N=NC(=S)Nc2ccccc2F)c2ccccc2n1Cc1ccccc1Cl", "activity change, negative = inhibition": 13.7}, {"smiles": "O=c1cc(Cl)nc2ccccn12", "activity change, negative = inhibition": -0.736}, {"smiles": "COc1ccc(-c2cc(C(=O)N3CCCC3)no2)cc1", "activity change, negative = inhibition": -22.8}, {"smiles": "COc1ccc(CNC(=O)N2[C@H]3CC[C@@H]2C=C(c2ccc(F)cc2OCc2ccccc2)C3)cc1OC", "activity change, negative = inhibition": -6.06}, {"smiles": "COc1cc(C(=O)Oc2ccccc2/C=N/NC(=O)c2ccc(C)c(Cl)c2)cc(OC)c1OC", "activity change, negative = inhibition": 17.4}, {"smiles": "CCCC(=O)NCCCc1nc2ccccc2[nH]1", "activity change, negative = inhibition": -6.63}, {"smiles": "O=C(Nc1nc(-c2ccccn2)cs1)c1ccc(Cl)s1", "activity change, negative = inhibition": 12.3}, {"smiles": "O=C(c1ccccc1)C(CCC(CN1CCOCC1)C(=O)c1ccccc1)CN1CCOCC1", "note": "(centres undefined)", "activity change, negative = inhibition": -99.1}, {"smiles": "COc1ccc(C(=O)NCCN2CCOCC2)cc1[N+](=O)[O-]", "activity change, negative = inhibition": 2.04}, {"smiles": "CCON1C(=O)C2(CCCCC2)C(=O)C12C=CCCC2", "note": "(centres undefined)", "activity change, negative = inhibition": 4.85}, {"smiles": "COc1cc(N(C)C)c([N+](=O)[O-])cc1C(=O)N1CCN(Cc2ccccc2)CC1", "activity change, negative = inhibition": -24.6}, {"smiles": "CC1CCN(C(=O)/C(=C\\c2cccs2)NC(=O)c2ccccc2)CC1", "activity change, negative = inhibition": -15.3}, {"smiles": "CCn1c(NC(=O)c2ccc(C)cc2)c2ccccc2nc1=O", "activity change, negative = inhibition": -28.1}, {"smiles": "COc1ccc2cc(-c3cc(C(=O)OCC(=O)Nc4c(C)n(C)n(-c5ccccc5)c4=O)c4ccccc4n3)ccc2c1", "activity change, negative = inhibition": 11.5}, {"smiles": "COc1ccc(N2Cc3ccccc3C2=O)cc1", "activity change, negative = inhibition": -7.95}, {"smiles": "O=C(NCc1ccccc1Cl)C1CCCN1S(=O)(=O)c1ccc(F)cc1", "note": "(centres undefined)", "activity change, negative = inhibition": 0.031}, {"smiles": "CCc1cc(C(=O)Nc2ncccc2O)sc1C", "activity change, negative = inhibition": 61.7}, {"smiles": "O=C(Nc1ncccc1O)c1ccc(S(=O)(=O)NCc2ccco2)cc1", "activity change, negative = inhibition": 78}, {"smiles": "COCCn1c(SCC(=O)N2CCc3ccccc32)nc2c(c1=O)SC(C)C2", "note": "(centres undefined)", "activity change, negative = inhibition": 16}, {"smiles": "COc1ccc(-c2csc3ncnc(NCCCO)c23)cc1", "activity change, negative = inhibition": -88}, {"smiles": "COc1ccc(-c2oc3ncnc(NCCN4CCOCC4)c3c2-c2ccc(OC)cc2)cc1", "activity change, negative = inhibition": -6.05}, {"smiles": "COc1ccc(-c2cc(C(F)(F)F)n3nc(C(=O)N4CCOCC4)nc3n2)cc1", "activity change, negative = inhibition": -5.43}, {"smiles": "Cc1ccccc1C(=O)N1CCN(c2ccc(NC(=O)CSc3ccc(Cl)cc3)cc2)CC1", "activity change, negative = inhibition": -33.2}, {"smiles": "CCC(C)Nc1nc(-c2ccccn2)nc2ccccc12", "note": "(centres undefined)", "activity change, negative = inhibition": -89.1}, {"smiles": "CN(Cc1ccccc1)c1nc(N)c([N+](=O)[O-])c(NCc2ccccc2)n1", "activity change, negative = inhibition": 13.6}, {"smiles": "Cc1ccc(C)c(S(=O)(=O)N2CCN(CC(=O)N3CCc4ccccc4C3)CC2)c1", "activity change, negative = inhibition": 4.86}, {"smiles": "CCOc1ccc(OCC(=O)Nc2nccs2)cc1", "activity change, negative = inhibition": 3.42}, {"smiles": "O=C(c1ccc(COc2ccccc2Cl)o1)N1CCCC1", "activity change, negative = inhibition": 26.2}, {"smiles": "Cc1cc(C)n2nc(CC(=O)NC3CCCCCC3)nc2n1", "activity change, negative = inhibition": -3.96}, {"smiles": "CCOC(=O)c1cn2nc(N3CCCCC3)ccc2n1", "activity change, negative = inhibition": -16.5}, {"smiles": "COc1ccc(CCC(=O)Nc2ccc(C)c([N+](=O)[O-])c2)cc1", "activity change, negative = inhibition": -3.49}, {"smiles": "O=C(C=C1SCCS1)/C=C/c1ccco1", "activity change, negative = inhibition": -8.35}, {"smiles": "Cc1ccccc1Cn1c(O)c(N=NC(=S)Nc2ccccc2F)c2ccccc21", "activity change, negative = inhibition": 11.9}, {"smiles": "CCc1ccc(C(=O)COC(=O)c2cccc(N3C(=O)c4c(C)nc5ccccc5c4C3=O)c2)cc1", "activity change, negative = inhibition": 239}, {"smiles": "COc1cc(/C=N/NC(=S)Nc2cccc(C(=O)O)c2)ccc1O", "activity change, negative = inhibition": 4.99}, {"smiles": "O=C(Nc1ccc(C(=O)N2CCOCC2)cc1)Nc1cccc(C(F)(F)F)c1", "activity change, negative = inhibition": -84.7}, {"smiles": "O=C(NC1=NCCS1)c1cc2ccccc2o1", "activity change, negative = inhibition": -20.6}, {"smiles": "COc1cc2c(cc1OC)-c1cc(Nc3ccc4c(c3)OCCO4)nc(=O)n1CC2", "activity change, negative = inhibition": 3.53}, {"smiles": "COc1ccccc1-n1c(-c2ccccc2)n[nH]c1=S", "activity change, negative = inhibition": -2.33}, {"smiles": "COc1ccc(N/N=C/c2c(C(=O)O)ccc3ccccc23)cc1", "activity change, negative = inhibition": -82.7}, {"smiles": "COc1ccc(/C(CC2OC(=O)c3ccccc32)=N\\NC(N)=O)cc1", "note": "(centres undefined)", "activity change, negative = inhibition": 9.72}, {"smiles": "COc1ccccc1C=NN=Cc1ccccc1O", "activity change, negative = inhibition": 11.8}, {"smiles": "O=C(Nc1ccc(F)c(F)c1)C1CCCCC1", "activity change, negative = inhibition": -0.709}, {"smiles": "CCCSc1ccc([C@@H]2[C@H]3C(=O)N(C)C(=O)[C@H]3[C@]3(C(=O)OC)CCCN23)cc1OC", "activity change, negative = inhibition": 2.29}, {"smiles": "CC[C@]1(C(=O)OC)[C@H]2C(=O)N(Cc3ccccc3)C(=O)[C@H]2[C@H]2CN=C(SCc3ccc(Cl)cc3)N21", "activity change, negative = inhibition": -97.1}, {"smiles": "COc1ccc(-n2c(C)c(C(C)=O)c3cc(OC(C)=O)ccc32)cc1", "activity change, negative = inhibition": -87.7}, {"smiles": "O=C(C1CCCCC1)N1CCN(c2ccnc3cc(Cl)ccc23)CC1", "activity change, negative = inhibition": -8.83}, {"smiles": "COc1ccc(S(=O)(=O)N2CCC(C(=O)NC3CC3)CC2)cc1OC", "activity change, negative = inhibition": 2.11}, {"smiles": "C[n+]1c2n(c3ccccc31)N=C(c1cc(C(C)(C)C)c(O)c(C(C)(C)C)c1)CS2", "activity change, negative = inhibition": -79}, {"smiles": "CC(=NNc1nc2ccccc2o1)c1ncccn1", "activity change, negative = inhibition": -91.1}, {"smiles": "CC(=NNc1nc2ccccc2s1)c1ncccn1", "activity change, negative = inhibition": -99.9}, {"smiles": "Brc1cccc(-c2cnco2)c1", "activity change, negative = inhibition": 18.5}, {"smiles": "COc1ccc(NC(=O)Cn2nnc(C(=O)NCc3ccccc3)c2N)c(OC)c1", "activity change, negative = inhibition": 114}, {"smiles": "COc1ccccc1NC(=O)C(=O)N/N=C(\\C)CC(=O)Nc1ccccc1C(F)(F)F", "activity change, negative = inhibition": 7.02}, {"smiles": "COC(=O)c1cccc(COC(=O)c2ccccc2NC(=O)c2ccco2)c1", "activity change, negative = inhibition": 0.293}, {"smiles": "Cn1c(=O)c2c(nc(NCc3ccco3)n2C/C=C/c2ccccc2)n(C)c1=O", "activity change, negative = inhibition": -18.9}, {"smiles": "O=C(CCS(=O)(=O)c1ccccc1)Nc1nccs1", "activity change, negative = inhibition": -25.5}, {"smiles": "Oc1c(N=NC(=S)Nc2ccccc2F)c2ccccc2n1Cc1cccc(Cl)c1", "activity change, negative = inhibition": 19.5}, {"smiles": "CCCCCCNC(=O)O[C@]12C[C@@H](C(=O)OC)[C@@H](C(=O)OC)C[C@@]1(O)CN(S(=O)(=O)c1ccc(C)cc1)C2", "activity change, negative = inhibition": -4.81}, {"smiles": "CCN1CCN(Cc2ccc(NC(=O)c3ccc(C)c(NC(=O)c4ccno4)c3)cc2C(F)(F)F)CC1", "outcome": "inactive"}, {"smiles": "Oc1c(N=NC(=S)Nc2ccccc2F)c2ccccc2n1Cc1ccc(F)cc1", "activity change, negative = inhibition": 11.3}, {"smiles": "CCCN(CC)c1ncnc2[nH]ncc12", "activity change, negative = inhibition": -85.4}, {"smiles": "Cc1ccccc1-n1nc(C)c2cc(C(=O)NC3CC3)sc21", "activity change, negative = inhibition": 16.1}, {"smiles": "Cc1ccc(N2C(=O)c3ccccc3C2Nc2cccnc2)nc1", "note": "(centres undefined)", "activity change, negative = inhibition": 10.4}]}]}
